# Giardia FBPA inh – blocks Giardia fructose-bisphosphate aldolase activity; A8B2U2; AID 2451; purified Giardia FBPA; Potency, µM (doses to about 59.6 µM), for inactives: at the highest dose activity, negative = inhibition, usual class: inhibitors; 290,000 compounds, 0.71% hits; further: potency means the concentration at half of the fitted maximal effect; on the % scale 0 is the no-effect control and ±100 the full control effect; nearly all actives have a fitted effect of over 55% in size
# Target sequence (A8B2U2 whole entry, looked up): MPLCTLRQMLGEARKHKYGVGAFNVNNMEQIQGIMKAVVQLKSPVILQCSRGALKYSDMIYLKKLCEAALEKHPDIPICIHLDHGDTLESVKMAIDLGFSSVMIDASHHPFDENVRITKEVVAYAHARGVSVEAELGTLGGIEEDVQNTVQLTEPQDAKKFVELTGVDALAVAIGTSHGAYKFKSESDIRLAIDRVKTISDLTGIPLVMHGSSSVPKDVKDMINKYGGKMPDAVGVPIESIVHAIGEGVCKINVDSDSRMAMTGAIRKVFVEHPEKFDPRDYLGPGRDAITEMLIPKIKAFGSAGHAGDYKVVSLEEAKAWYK
#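 Giardia FBPA (40 nM reagent) was preincubated 10 min at RT with compound (up to 57.5 uM final), then substrate plus GAPDH/TPI/NAD/arsenate coupling system with diaphorase/resazurin was added; resorufin fluorescence (525/598 nm) was read after 20 min.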
# Pf growth 96h – P. falciparum growth inhibition at 96 hours; Potency, µM (titrated, usually from 28.7 µM), without a hit: at the highest dose activity change, negative = inhibition, usual class: inhibitors; AID 504834; 320,000 compounds, 6.9% hits; P. falciparum luciferase reporter growth, 96 h; further: potency means the concentration at half of the fitted maximal effect; on the % scale 0 is the no-effect control and ±100 the full control effect
#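 Infected RBCs, 2% Hct / 0.05% parasitemia final; luciferase-reporter P. falciparum; cpd 96 h, 37 C, 5% CO2; luciferase detection reagent; luminescence.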
# Shiga toxin inh – Shiga toxin inhibition; Vero cells, Shiga toxin protein synthesis inhibition reporter; inhibition, % at 38.7 µM; 290,000 compounds, 9.2% hits; in the data active means inhibition mostly above about 28%, no sharp cut-off; inactive means mostly below about 43%; further: 0% is about no effect
# NS1 inh – blocks influenza NS1 protein function; AID 2326; 270,000 compounds, 0.4% hits; Potency, µM (highest dose often 46.1 µM), for inactives: at the highest dose activity, positive = more growth; calls by dose curve; further: potency means the concentration at half of the fitted maximal effect; actives are rising curves; nearly all actives have a fitted effect of over 50% in size
#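 Read-out: OD600 growth recovery of NS1-expressing budding yeast. Cells grown overnight at 30C in -URA glucose medium, washed, resuspended and diluted 1:100 in 2% galactose assay medium, pH 6.0. Same strain lacking NS1 served as positive control.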
# CHX counter – counter-screen for Shiga toxin inhibitors: cycloheximide protein synthesis inhibition; cell reporter, cycloheximide protein synthesis inhibition counterscreen; max response, %; 300,000 compounds, 12% hits; AID 2314; in the data active means max response mostly above about 13%, no sharp cut-off; inactive means mostly below about 14%; further: read at 38.3 µM for the half of the compounds with a filed dose; 0% is about no effect
# Pf growth 48h – inhibits P. falciparum growth in the first generation, 48 h | P. falciparum luciferase growth in erythrocytes, 48 h | Potency, µM (titrated, usually from 28.7 µM), without a hit: top-dose activity change, negative = inhibition, usual class: inhibitors | 310,000 compounds, 5.9% hits; further: potency means the concentration at half of the fitted maximal effect; on the % scale 0 is the no-effect control and ±100 the full control effect
#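 Read-out is firefly luciferase luminescence from an integrated reporter in P. falciparum, so falling signal marks reduced parasite growth. Infected erythrocytes were at 2% hematocrit and 0.1% parasitemia (final) in Albumax-supplemented RPMI 1640.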
# The depositor's hits bear a star; ? = inconclusive; · = no result shown; + = active, no number; [ ] = dose if it differs, or a comment. Only some compounds are listed: those with a hit (about 21% of all), similar ones and a draw of the others. Unless noted, the call rests on the fitted dose curve; in most records, active means well fitted curve in the direction sought with a large enough effect; inconclusive means small, poorly fitted or top-dose-only effect, or another doubt; inactive means no such curve, though single readings can be large; an effect the other way counts as inactive or inconclusive.
SMILES,Giardia FBPA inh,Pf growth 96h,Shiga toxin inh,NS1 inh,CHX counter,Pf growth 48h
O=S(=O)(NCCCc1ccccc1)c1ccc(Cl)cc1,-7%,9.3µM*,-4,-24%,-1,6%
COc1cc2nc(CN3CCC(C(O)(c4ccccc4)c4ccccc4)CC3)[nH]c(=O)c2cc1OC,0%,?,-4,·,6,?
Cn1c(=O)n(C)c2cc(NC(=O)c3cc4ccccc4o3)ccc21,-17%,?,89*,-44%,33*,8%
O=C(CSc1nc2ncccc2[nH]1)Nc1ccccc1-c1ccccc1,?,?,-5,-2%,-5,-29%
Cc1cccc(NC(=S)N2CCN(S(C)(=O)=O)CC2)c1,-15%,30%,42,-3%,-1,3%
CCOC(=O)c1c(C)[nH]c(C(=O)COC(=O)COc2ccc(OC)cc2)c1C,4%,12%,-15,9%,-2,22%
Cc1nn(-c2ccccc2)c(C)c1/C=N/NC(=O)c1cnccn1,-3%,23%,40,-1%,16*,27%
COC(=O)C1=C(C)NC(=O)NC1c1ccccc1 (centres undefined),4%,?,10,-7%,-1,-9%
Cc1cc(N2CCOCC2)nc2ccc(NC(=S)N3CCCCC3C)cc12 (centres undefined),-29%,?,19,·,31*,?
O=C(CS(=O)c1ccc(Br)cc1)N1CCOCC1 (centres undefined),?,39%,-8,-2%,-1,15%[0.00184 µM]
O=C(COc1ccccc1)Nc1nc2ccccc2[nH]1,-9%,120%,65*,-13%,46*,190%
O=c1cc(-c2ccccc2)[nH]c2ccc(Cl)cc12,-4%[89.2 µM],·,+,·,44*,·
Cc1cc(C(=O)NC2Cc3ccccc3C2)c(C)o1,0%,276%,66*,-39%,57*,171%
COc1ccccc1NC(=O)c1ccc[n+]([O-])c1,4%,?,7,5%,-3,37%
COc1ccc(C(=O)NNC(=O)OC(C)(C)C)cc1,4%,12%,-8,9%,1,-8%
O=C(NNC(=O)c1ccccc1Br)c1cccc(Cl)c1,15%,129%,50*,-78%,83*,61%
COc1ccccc1NC(=O)NCCc1ccccc1,·,33%,-1,20%,9,?
CC(C)(C)n1ncc2c(=O)n(CC(=O)Nc3ccc4c(c3)OCO4)cnc21,0%,?,0,-2%,3,18%
Cc1nc(-c2ccc(Cl)cc2)sc1C1(C)CC(c2cccnc2)=NO1 (centres undefined),-24%,13%,80*,-21%,112*,49%
COc1ccc(CCNC(=O)c2n[nH]c3ccccc23)cc1,3%,-2%,45*,·,47*,-16%
CC(C)(C)n1nc2c(c1NC(=O)c1ccc([N+](=O)[O-])cc1)CS(=O)(=O)C2,7%,8.3µM*,15,-1%,4,25%
Cn1c(COc2ccc(Br)cc2)nnc1SC1CCc2ccccc2C1=O (centres undefined),18µM*,?,4,21%,8,-7%
Cc1ccc(CS(=O)(=O)c2cn(CC(=O)Nc3ccon3)c3ccccc23)cc1,·,-8%,·,·,·,1%
O=C(CN1C(=O)c2ccccc2C1=O)c1ccc(F)cc1,-5%,96%,49,-4%,26*,116%
Cc1nn(Cc2ccccc2)c(Cl)c1C(=O)NCc1ccco1,4%,0%,-2,·,10,?
SMILES,Giardia FBPA inh,Pf growth 96h,Shiga toxin inh,NS1 inh,CHX counter,Pf growth 48h
Cc1ccc(-n2ccn(CC(=O)NCCc3ccccc3)c(=O)c2=O)cc1C,5%,4%,18,-15%,33*,48%
Cn1cc(CNCc2ccc(-n3cccn3)cc2)c(-c2ccccc2F)n1,2%,7%,-21,0%,-5,5%
COc1ccccc1NC(CC(=O)c1ccccc1)C(=O)OCC(=O)c1ccc(C)cc1 (centres undefined),-1%,?,73*,-6%,33*,242%
Clc1ccc(-c2noc(CN3CCCCC3)n2)cc1,·,·,·,2%,·,·
CC(=O)N1N=C(c2ccc(C)cc2)OC1c1ccc(C)cc1 (centres undefined),-2%,69%,23,-11%,22*,·
COc1ccc(S(=O)(=O)N2CCOCC2)cc1NC(=O)c1cccc2c(=O)c(C)c(-c3ccccc3)oc12,-1%,2.1µM*,-5,5%,-1,5.2µM*
COc1ccc([C@@H]2CC=C(C(=O)O)[C@H](c3ccc(F)cc3)N2S(=O)(=O)c2ccc(C)cc2)cc1OC,·,10µM*,·,·,·,?
CC(C)(C)/C(O)=C/c1nc2ccccc2[nH]c1=O,6%,38%,11,6%,6,28%
CC(C)(C)c1cc(C(=O)O)n(Cc2ccc(Cl)cc2Cl)n1,16%,0%,13,0%,-2,-7%
N#Cc1cccc(NC(=O)N2CC[C@@]3(CCCN(C(=O)Oc4ccccc4)C3)C2)c1,-9%,·,·,·,·,·
O=C(CSc1nc(O)cc(=O)n1-c1ccccc1)Nc1ccc2c3c(cccc13)CC2,-1%,8.3µM*,2,?,-2,?
O=C(CN(C(=O)c1csnn1)c1ccc(F)cc1)NCCc1ccccc1,1%,0%,33,-5%,-3,-6%
CCOC(Cn1c(-c2ccc(OC)cc2)nc2ccccc21)OCC,-2%,?,9,-9%,16,·
CCCS(=O)(=O)N1CCC(C(=O)N2CCCC2)CC1,3%,12µM*,14,10%,-2,12%
Cc1ccc(/C=N/NC(=O)c2ccncc2)s1,-5%,-30%,20,-1%,15,?
CC(C)CC(=O)c1c[nH]c(C(=O)O)c1,0%,-1%,18,9%,-2,1%
CCOC(=O)c1c(CN2CCN(c3ccccc3)CC2)oc2ccc(O)cc12,-8%,-2%,-10,-78%,5,?
Cc1ccccc1OCCN(C#N)c1nc(N(C)C)nc(N(C)C)n1,-6%,26%,9,-1%,1,12µM*
CN(C(=O)COc1ccccc1C(=O)NCCOc1ccccc1)c1ccccc1,12%,?,-10,-22%,-3,?
O=C(Cn1c(C(F)(F)F)nc2ccccc21)c1ccc(Br)cc1,3%,?,-18,15%,-5,-21%
S=C(c1ccc(N2CCCC2)cc1)N1CCCCC1,-11%,·,112*,-50%,52*,-76%

# Screens from PubChem.
